Source: PubChem BioAssay AID1159580 (chemical genetic matrix, 2015)
In all, about 5,500 compounds went through this assay and about 2,000 (36%) were called active. Inconclusive results (about 18%) are left out. Some of the results follow. A number with no mark means an inactive call. No stated cut-off is given here; in the data, active means normalized growth mostly below about 0.91 (no sharp cut-off); inconclusive means no clear call, values can overlap the other calls; inactive means mostly above about 0.92.

Test: chemical genetic growth profiling, strain panel (AID 1159580);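 further: tested at 20 µM; growth read once vehicle control cultures reached saturation at 30 °C; 1 = growth at the plate median or of vehicle wells; lower values mean less growth of the strain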
Conditions: growth OD

COc1cc2ccc(=O)oc2c2ccoc12
normalized growth (S. cerevisiae deletion strains, locus YJR066W, strain TOR1, active compounds read low): 0.965 | normalized growth (S. cerevisiae deletion strains, locus YKL009W, strain mrt4, active compounds read low): 0.902 | normalized growth (S. cerevisiae deletion strains, locus YKL068W, active compounds read low): 0.999 | normalized growth (S. cerevisiae deletion strains, locus YKL085W, strain MDH1 (second series), active compounds read low): 0.999 | normalized growth (S. cerevisiae deletion strains, locus YKL085W, strain MDH1, active compounds read low): 0.999 | normalized growth (S. cerevisiae deletion strains, locus YKL160W, strain elf1, active compounds read low): 0.894 (active) | normalized growth (S. cerevisiae deletion strains, locus YKR001C, strain vps1, active compounds read low): 0.901 | normalized growth (S. cerevisiae deletion strains, locus YKR026C, strain gcn3, active compounds read low): 0.999 | normalized growth (S. cerevisiae deletion strains, locus YKR091W, strain srl3, active compounds read low): 0.998 | normalized growth (S. cerevisiae deletion strains, locus YLL001W, strain dnm1, active compounds read low): 0.87 (active) | normalized growth (S. cerevisiae deletion strains, locus YLL026W, active compounds read low): 0.982 | normalized growth (S. cerevisiae deletion strains, locus YLL041C, strain sdh2, active compounds read low): 0.991 | normalized growth (S. cerevisiae deletion strains, locus YLR027C, strain aat2, active compounds read low): 0.911 (active) | normalized growth (S. cerevisiae deletion strains, locus YLR039C, strain RIC1, active compounds read low): 1.09 | normalized growth (S. cerevisiae deletion strains, locus YLR058C, strain SHM2, active compounds read low): 0.987 | normalized growth (S. cerevisiae deletion strains, locus YLR102C, strain apc9, active compounds read low): 1.01 | normalized growth (S. cerevisiae deletion strains, locus YLR113W, strain HOG1, active compounds read low): 1.09 | normalized growth (S. cerevisiae deletion strains, locus YLR221C, strain rsa3, active compounds read low): 0.873 (active) | normalized growth (S. cerevisiae deletion strains, locus YLR258W, strain gsy2, active compounds read low): 0.87 (active) | normalized growth (S. cerevisiae deletion strains, locus YLR262C, strain YPT6 (second series), active compounds read low): 0.948 | normalized growth (S. cerevisiae deletion strains, locus YLR262C, strain YPT6, active compounds read low): 1.06 | normalized growth (S. cerevisiae deletion strains, locus YLR268W, strain sec22, active compounds read low): 0.97 | normalized growth (S. cerevisiae deletion strains, locus YLR320W, strain mms22, active compounds read low): 0.752 (active) | normalized growth (S. cerevisiae deletion strains, locus YLR342W, strain FKS1, active compounds read low): 1.01 | normalized growth (S. cerevisiae deletion strains, locus YLR357W, strain rsc2, active compounds read low): 1.16 [resistant] (active) | normalized growth (S. cerevisiae deletion strains, locus YLR370C, strain arc18, active compounds read low): 0.982 | normalized growth (S. cerevisiae deletion strains, locus YLR371W, strain rom2, active compounds read low): 0.947 | normalized growth (S. cerevisiae deletion strains, locus YLR384C, strain iki3, active compounds read low): 0.986 | normalized growth (S. cerevisiae deletion strains, locus YLR418C, strain cdc73, active compounds read low): 0.918 | normalized growth (S. cerevisiae deletion strains, locus YML016C, strain PPZ1, active compounds read low): 0.991 | normalized growth (S. cerevisiae deletion strains, locus YML032C, strain rad52, active compounds read low): 0.737 (active) | normalized growth (S. cerevisiae deletion strains, locus YML120C, strain ndi1, active compounds read low): 0.844 (active) | normalized growth (S. cerevisiae deletion strains, locus YML124C, strain tub3, active compounds read low): 1 | normalized growth (S. cerevisiae deletion strains, locus YMR058W, strain fet3, active compounds read low): 0.941 | normalized growth (S. cerevisiae deletion strains, locus YMR078C, strain ctf18, active compounds read low): 0.977 | normalized growth (S. cerevisiae deletion strains, locus YMR125W, strain sto1, active compounds read low): 1.02 | normalized growth (S. cerevisiae deletion strains, locus YMR129W, active compounds read low): 0.971 | normalized growth (S. cerevisiae deletion strains, locus YMR205C, strain PFK2, active compounds read low): 0.993 | normalized growth (S. cerevisiae deletion strains, locus YMR223W, strain ubp8, active compounds read low): 0.937 | normalized growth (S. cerevisiae deletion strains, locus YMR231W, strain pep5, active compounds read low): 0.98 | normalized growth (S. cerevisiae deletion strains, locus YMR263W, strain SAP30, active compounds read low): 0.976 | normalized growth (S. cerevisiae deletion strains, locus YMR307W, strain GAS1, active compounds read low): 1.09 | normalized growth (S. cerevisiae deletion strains, locus YNL067W, strain RPL9B, active compounds read low): 0.977 | normalized growth (S. cerevisiae deletion strains, locus YNL071W, strain lat1, active compounds read low): 0.913 (active) | normalized growth (S. cerevisiae deletion strains, locus YNL128W, strain TEP1, active compounds read low): 0.871 | normalized growth (S. cerevisiae deletion strains, locus YNL183C, strain NPR1, active compounds read low): 0.977 | normalized growth (S. cerevisiae deletion strains, locus YNL209W, strain ssb2, active compounds read low): 0.919 (active) | normalized growth (S. cerevisiae deletion strains, locus YNL233W, strain BNI4, active compounds read low): 0.982 | normalized growth (S. cerevisiae deletion strains, locus YNL248C, strain rpa49, active compounds read low): 0.458 (active) | normalized growth (S. cerevisiae deletion strains, locus YNL250W, strain rad50, active compounds read low): 0.856 (active) | normalized growth (S. cerevisiae deletion strains, locus YNL271C, strain bni1, active compounds read low): 0.956 | normalized growth (S. cerevisiae deletion strains, locus YNL298W, strain CLA4, active compounds read low): 0.954 | normalized growth (S. cerevisiae deletion strains, locus YNL307C, strain MCK1, active compounds read low): 1.01 | normalized growth (S. cerevisiae deletion strains, locus YNL322C, strain KRE1 (second series), active compounds read low): 0.793 (active) | normalized growth (S. cerevisiae deletion strains, locus YNR049C, strain mso1, active compounds read low): 1.02 | normalized growth (S. cerevisiae deletion strains, locus YNR052C, strain pop2, active compounds read low): 0.925 | normalized growth (S. cerevisiae deletion strains, locus YOL012C, strain htz1): 0.781 | normalized growth (S. cerevisiae deletion strains, locus YOL147C, strain pex11, active compounds read low): 0.981 | normalized growth (S. cerevisiae deletion strains, locus YOR001W, strain rrp6, active compounds read low): 0.732 (active) | normalized growth (S. cerevisiae deletion strains, locus YOR061W, strain CKA2, active compounds read low): 1 | normalized growth (S. cerevisiae deletion strains, locus YOR069W, strain VPS5, active compounds read low): 0.988 | normalized growth (S. cerevisiae deletion strains, locus YOR070C, strain gyp1, active compounds read low): 0.966 | normalized growth (S. cerevisiae deletion strains, locus YOR080W, strain dia2, active compounds read low): 0.891 (active) | normalized growth (S. cerevisiae deletion strains, locus YOR083W, strain WHI5, active compounds read low): 0.801 (active) | normalized growth (S. cerevisiae deletion strains, locus YOR106W, strain vam3, active compounds read low): 0.755 (active) | normalized growth (S. cerevisiae deletion strains, locus YOR136W, strain idh2, active compounds read low): 0.971 | normalized growth (S. cerevisiae deletion strains, locus YOR144C, strain elg1, active compounds read low): 0.986 | normalized growth (S. cerevisiae deletion strains, locus YOR184W, strain ser1, active compounds read low): 0.994 | normalized growth (S. cerevisiae deletion strains, locus YOR231W, strain MKK1, active compounds read low): 0.991 | normalized growth (S. cerevisiae deletion strains, locus YOR265W, strain rbl2, active compounds read low): 0.952 | normalized growth (S. cerevisiae deletion strains, locus YOR270C, strain vph1, active compounds read low): 0.814 | normalized growth (S. cerevisiae deletion strains, locus YOR290C, strain snf2, active compounds read low): 0.821 (active) | normalized growth (S. cerevisiae deletion strains, locus YOR316C, strain cot1, active compounds read low): 0.981 | normalized growth (S. cerevisiae deletion strains, locus YPL051W, strain arl3, active compounds read low): 0.863 (active) | normalized growth (S. cerevisiae deletion strains, locus YPL078C, strain atp4, active compounds read low): 0.858 (active) | normalized growth (S. cerevisiae deletion strains, locus YPL106C, strain sse1, active compounds read low): 0.748 (active) | normalized growth (S. cerevisiae deletion strains, locus YPL240C, strain hsp82, active compounds read low): 0.965 | normalized growth (S. cerevisiae deletion strains, locus YPL241C, strain CIN2, active compounds read low): 0.997 | normalized growth (S. cerevisiae deletion strains, locus YPL256C, strain CLN2, active compounds read low): 1.06 | normalized growth (S. cerevisiae deletion strains, locus YPR119W, strain clb2, active compounds read low): 0.99 | normalized growth (S. cerevisiae deletion strains, locus YPR141C, strain kar3, active compounds read low): 1 | normalized growth (S. cerevisiae deletion strains, locus YPR163C, strain tif3, active compounds read low): 0.884 (active) | normalized growth (S. cerevisiae deletion strains, locus YPR167C, strain met16, active compounds read low): 0.97 | normalized growth (S. cerevisiae deletion strains, strain wtn01, active compounds read low): 0.969 | normalized growth (S. cerevisiae strains, strain wild type, active compounds read low): 1.02
